Results as given in PubChem BioAssay.
Activity calls are given as the source filed them.

Legend:
[1] = E. coli DRC41 culture turbidity changes, primary screen, E. coli filamentation inducer project, strain DRC41, OD650, 48 h (AID 1152);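 further: E. coli MC1000 strain DRC41 lacking acrAB efflux pump and sulA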; details: E. coli DRC41 (acrAB sulA), higher = more signal, called active from +8 up or from −8 down
[2] = small-molecule binders of probe aLefty1, primary screen, biochemical, small-molecule microarray, 635/667 nm fluorescence (AID 1153); details: higher = more signal;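 further: score merges spot fluorescence with signal-to-noise ratio from the scanned slide images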
[3] = PSAC antagonists in infected red cells, primary screen, cell-based, P. falciparum Indochina, OD700, 1 h (AID 1154); details: P. falciparum Indochina infected RBC osmotic lysis, higher = more signal, called active from +8 up or from −8 down
[4] = PSAC antagonists in infected red cells, primary screen, cell-based, P. falciparum Indochina, OD700, 2 h (AID 1155);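 further: lysis reports solute entry through the parasite surface anion channel PSAC; channel blockers reduce lysis of infected cells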; details: P. falciparum Indochina infected erythrocytes, osmotic lysis OD700; higher = more signal, called active from +8 up or from −8 down
[5] = osmotic lysis modulators in infected erythrocytes, primary screen, PSAC antagonist project, cell-based, P. falciparum Indochina, OD700, 3 h (AID 1156); details: higher = more signal, called active from +8 up or from −8 down
[6] = PSAC antagonists in infected red cells, primary screen, cell-based, P. falciparum Indochina, OD700, 18 h (AID 1157); details: P. falciparum Indochina infected erythrocytes, osmotic lysis OD700, 18 h; higher = more signal, called active from +8 up or from −8 down
[7] = modulators of S6 phosphorylation in cells, primary screen, cell-based, A549, cytoblot, luminescence, serum-stimulated (AID 1158); details: A549 phospho-S6 cytoblot, 5 h, higher = more signal;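 further: serum-stimulated A549 lung adenocarcinoma cells; signal is phosphorylated S6 detected by cytoblot immunostaining with HRP secondary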
[8] = target: NADPH oxidase 2 (Homo sapiens) (UniProt P04839); experiment: NOX2-dependent H2O2 signal modulators, primary screen, NOX inhibitor project, cell-based, HEK293-NOX2, PMA-stimulated, Amplex Red fluorescence (AID 1159); details: 45 min, higher = more signal, called active from +8 up or from −8 down; further: test concentration not given here
NADPH oxidase 2 (Homo sapiens), sequence (P04839 whole entry, looked up): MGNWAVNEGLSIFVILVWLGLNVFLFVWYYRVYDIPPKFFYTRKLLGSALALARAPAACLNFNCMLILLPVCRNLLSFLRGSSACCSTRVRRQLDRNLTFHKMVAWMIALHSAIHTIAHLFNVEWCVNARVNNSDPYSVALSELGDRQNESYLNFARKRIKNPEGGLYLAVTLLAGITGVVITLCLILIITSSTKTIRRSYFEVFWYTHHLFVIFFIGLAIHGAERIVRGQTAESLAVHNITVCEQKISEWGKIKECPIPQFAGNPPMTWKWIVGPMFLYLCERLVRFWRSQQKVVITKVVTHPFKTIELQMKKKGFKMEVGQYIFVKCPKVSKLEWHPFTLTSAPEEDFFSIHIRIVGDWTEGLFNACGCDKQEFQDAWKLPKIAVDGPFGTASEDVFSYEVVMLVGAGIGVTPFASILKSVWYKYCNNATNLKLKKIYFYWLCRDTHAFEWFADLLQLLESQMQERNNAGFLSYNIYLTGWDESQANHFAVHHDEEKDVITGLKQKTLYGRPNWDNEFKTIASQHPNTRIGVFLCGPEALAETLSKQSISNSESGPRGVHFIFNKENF

[9] = target: NADPH oxidase 4 (Homo sapiens) (UniProt Q9NPH5); experiment: NOX4-dependent H2O2 signal modulators, primary screen, NOX inhibitor project, cell-based, HEK293-NOX4, tetracycline-induced, Amplex Red fluorescence (AID 1160); details: 45 min, higher = more signal, called active from +8 up or from −8 down
NADPH oxidase 4 (Homo sapiens), sequence (Q9NPH5 whole entry, looked up): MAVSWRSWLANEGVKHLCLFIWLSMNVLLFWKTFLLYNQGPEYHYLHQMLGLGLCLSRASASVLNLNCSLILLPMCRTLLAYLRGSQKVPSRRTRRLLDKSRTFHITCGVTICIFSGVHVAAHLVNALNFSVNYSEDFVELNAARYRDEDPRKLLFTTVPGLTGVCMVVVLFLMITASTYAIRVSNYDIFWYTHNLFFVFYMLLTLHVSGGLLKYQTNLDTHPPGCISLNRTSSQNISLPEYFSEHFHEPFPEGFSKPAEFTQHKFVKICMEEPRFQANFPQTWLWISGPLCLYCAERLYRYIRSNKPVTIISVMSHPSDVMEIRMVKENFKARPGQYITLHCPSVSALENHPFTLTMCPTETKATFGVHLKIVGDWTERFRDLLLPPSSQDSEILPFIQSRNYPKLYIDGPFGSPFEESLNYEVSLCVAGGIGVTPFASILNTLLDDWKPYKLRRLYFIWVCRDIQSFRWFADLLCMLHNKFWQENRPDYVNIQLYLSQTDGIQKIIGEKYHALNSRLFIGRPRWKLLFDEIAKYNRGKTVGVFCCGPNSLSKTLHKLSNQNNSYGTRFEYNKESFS

[10] = target: NADPH oxidase 5 (Homo sapiens) (UniProt Q96PH1); experiment: NOX5-dependent H2O2 signal modulators, primary screen, NOX inhibitor project, cell-based, HEK293-NOX5, Amplex Red fluorescence (AID 1161); details: HEK293-NOX5, ionomycin, 45 min, higher = more signal
NADPH oxidase 5 (Homo sapiens), sequence (Q96PH1 whole entry, looked up): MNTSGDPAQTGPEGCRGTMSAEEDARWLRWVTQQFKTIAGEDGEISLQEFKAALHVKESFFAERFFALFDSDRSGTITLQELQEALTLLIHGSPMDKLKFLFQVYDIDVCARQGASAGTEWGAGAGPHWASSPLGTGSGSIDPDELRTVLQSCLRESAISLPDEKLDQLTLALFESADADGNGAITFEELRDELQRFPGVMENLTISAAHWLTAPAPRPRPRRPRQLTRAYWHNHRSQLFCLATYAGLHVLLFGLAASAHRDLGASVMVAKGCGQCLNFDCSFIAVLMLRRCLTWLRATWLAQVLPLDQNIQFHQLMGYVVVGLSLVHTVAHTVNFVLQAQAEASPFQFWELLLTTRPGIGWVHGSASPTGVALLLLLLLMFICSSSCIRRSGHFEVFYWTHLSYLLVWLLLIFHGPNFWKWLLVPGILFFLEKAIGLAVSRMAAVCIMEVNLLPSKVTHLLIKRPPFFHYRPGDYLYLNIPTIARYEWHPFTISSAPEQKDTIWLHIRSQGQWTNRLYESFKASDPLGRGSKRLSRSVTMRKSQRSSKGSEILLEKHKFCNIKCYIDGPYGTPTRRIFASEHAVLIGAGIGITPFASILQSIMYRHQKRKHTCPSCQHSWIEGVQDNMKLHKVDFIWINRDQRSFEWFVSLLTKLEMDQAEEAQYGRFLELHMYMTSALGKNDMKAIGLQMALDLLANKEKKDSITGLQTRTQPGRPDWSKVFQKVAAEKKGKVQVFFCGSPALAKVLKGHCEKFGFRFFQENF

[11] = A549 cell viability effects, profiling panel, calcein-AM fluorescence, 48 h, basal (AID 1162); details: higher = more signal; further: test concentration not given here
[12] = adipocyte viability effects, profiling panel, cell-based, 3T3-L1 adipocytes, calcein-AM fluorescence, 48 h, basal (AID 1163); details: 3T3-L1 adipocytes viability, higher = more signal; further: test concentration not given here
[13] = HepG2 cell viability effects, profiling panel, calcein-AM fluorescence, 48 h, basal (AID 1164); details: higher = more signal; further: test concentration not given here
[14] = MM1S cell viability effects, profiling panel, calcein-AM fluorescence, 48 h, basal (AID 1165); details: higher = more signal;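 further: viability of MM1S multiple myeloma cells under basal unstimulated conditions; test concentration not given here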
[15] = basal RPMI8226 viability, no added stimulus, profiling panel, cell-based, calcein-AM fluorescence, 48 h, PK04 Diversity Set (AID 1166); details: RPMI8226 myeloma viability, higher = more signal;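 further: cells grown under basal conditions without added stimulus; test concentration not given here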
[16] = basal HepG2 mitochondrial membrane potential changes, profiling panel, cell-based, JC-1 fluorescence, 24 h, 100 nL compound (AID 1167); details: higher = more signal; further: test concentration not given here
[17] = basal 3T3-L1 adipocyte mitochondrial potential changes, profiling panel, cell-based, JC-1 fluorescence, 3T3-L1 adipocytes, 24 h, 100 nL compound (AID 1168); details: JC-1 mitochondrial fluorescence, higher = more signal, called active from +8 up or from −8 down; further: test concentration not given here
[18] = basal RPMI8226 mitochondrial membrane potential changes, profiling panel, cell-based, JC-1 fluorescence, 24 h, 100 nL compound (AID 1169); details: RPMI8226 myeloma, JC-1 mitochondrial potential fluorescence, higher = more signal; further: test concentration not given here
[19] = basal MM1S mitochondrial membrane potential changes, profiling panel, cell-based, JC-1 fluorescence, 24 h, 100 nL compound (AID 1170); details: higher = more signal; further: test concentration not given here
[20] = A549 lung cancer cell viability effects, profiling panel, resazurin fluorescence, 24 h, PK04 Diversity Set (AID 1171); details: higher = more signal, called active from +8 up or from −8 down; further: test concentration not given here

| SMILES | z-score [1] | composite z-score [2] | z-score [3] | z-score [4] | z-score [5] | z-score [6] | z-score [7] | z-score [8] | z-score [9] | z-score [10] | z-score [11] | z-score [12] | z-score [13] | z-score [14] | z-score [15] | z-score [16] | z-score [17] | z-score [18] | z-score [19] | z-score [20] |
| --- | --- | --- | --- | --- | --- | --- | --- | --- | --- | --- | --- | --- | --- | --- | --- | --- | --- | --- | --- | --- |
| C=C(/C(=C/C[C@@H](OC(=O)c1ccncc1)c1ccc(OCCO)cc1)c1cc(C(=O)OC)ccc1OC)C(C)C | 0.927 (inactive) | -0.0984 | 17.9 (active) | 2.79 (inactive) | 2.56 (inactive) | 1.02 (inactive) | 0.596 | -2.45 (inactive) | -1.24 (inactive) | -1.86 | -0.738 | 0.61 | 0.391 | -0.166 | 0.687 | 2.81 | 0.436 (inactive) | -0.177 | -0.744 | 1.4 (inactive) |
| C=CC[C@@H](OC(=O)Nc1ccc(OC)cc1)c1ccc(OCCO)cc1 | -0.14 (inactive) | -0.0638 | 19.5 (active) | 3.12 (inactive) | -0.149 (inactive) | 0.894 (inactive) | 0.0966 | -4.11 (inactive) | -1.4 (inactive) | -2.78 | -0.176 | 0.048 | 0.587 | -1.2 | -2.53 | -1.92 | -0.451 (inactive) | -0.052 | 0.19 | 0.213 (inactive) |
| C=CC[C@H](OC(=O)Nc1ccc(OC)cc1)c1ccc(O)c2ccccc12 | -0.326 (inactive) | 0.122 | 5.07 (inactive) | 0.919 (inactive) | -0.0585 (inactive) | 0.328 (inactive) | -0.93 | -6.04 (inactive) | -1.58 (inactive) | -0.343 | -1.39 | -1.07 | -3.1 | -2.8 | -4.26 | -2.68 | -1.05 (inactive) | -1.02 | -2.15 | -0.745 (inactive) |
| CCCN1C(=O)[C@]2(Cc3ccccc3)N=C(c3ccc(OCCCO)cc3)O[C@@H]2c2ccccc21 | 0.655 (inactive) | 0.268 | 34 (active) | 27.2 (active) | 1.25 (inactive) | 4.25 (inactive) | 1.56 | -2.25 (inactive) | 0.187 (inactive) | -1.27 | 0.0649 | 0.932 | -1.26 | -1.26 | -4.03 | 0.596 | 2.77 (inactive) | -1.21 | -1.1 | -0.593 (inactive) |
| C[C@]1(C(=O)NC2CC2)c2ccccc2C(=O)N(Cc2ccc(OC(F)(F)F)cc2)[C@H]1c1ccc(CO)cc1 | 0.323 (inactive) | -0.0186 | 3.33 (inactive) | 0.258 (inactive) | 4.64 (inactive) | 0.0105 (inactive) | -0.111 | 0.264 (inactive) | 0.731 (inactive) | 0.138 | -0.176 | -0.138 | 0.415 | -0.105 | 0.142 | 2.32 | -0.116 (inactive) | 0.917 | -0.316 | 0.306 (inactive) |
| COC(=O)[C@@]1(Cc2ccccc2)[C@H]2c3cc(C(=O)N4CCCC4)n(C[C@H](O)CO)c3C[C@H]2CN1C(=O)c1ccccc1 | -1.22 (inactive) | -0.165 | 0.975 (inactive) | 0.192 (inactive) | 0.218 (inactive) | 0.592 (inactive) | -0.26 | 0.223 (inactive) | -0.303 (inactive) | -1.45 | -1.11 | -0.154 | 0.0709 | 0.37 | 0.302 | 0.438 | -0.128 (inactive) | -0.0296 | -0.3 | -0.63 (inactive) |
| Cc1ccc(S[C@]2(C(=O)NCC(C)C)CC(=O)N(Cc3ccccc3Cl)[C@@H]2c2ccc(CO)cc2I)cc1 | -0.455 (inactive) | 0.258 | 3.05 (inactive) | 0.592 (inactive) | 1.24 (inactive) | 0.254 (inactive) | 0.464 | 2.55 (inactive) | -0.402 (inactive) | 1.52 | -0.0583 | -0.201 | -0.752 | -1.94 | -1.67 | -0.0983 | -0.559 (inactive) | -0.788 | -1.75 | 0.622 (inactive) |
| COC(=O)[C@@]1(Cc2ccccc2)[C@H]2c3cc(C(=O)N4CCCC4)n(Cc4ccsc4Br)c3C[C@H]2CN1C(=O)c1ccccc1 | -1.82 (inactive) | 0.451 | 7 (inactive) | 1.07 (inactive) | 1.04 (inactive) | 1.03 (inactive) | -0.215 | 0.0188 (inactive) | 0.707 (inactive) | -2.92 | -0.991 | 0.213 | -0.248 | -1.54 | -3.59 | 1.6 | -0.205 (inactive) | -0.804 | -1.23 | -0.9 (inactive) |
| CN1C(=O)C2C=CC(C(O)C3CCCCC3)N(N3CCCCC3)C2C1=O (stereo not given) | -0.898 (inactive) | 0.493 | 0.0569 (inactive) | 0.257 (inactive) | 0.42 (inactive) | 1.27 (inactive) | -0.659 | -0.407 (inactive) | 0.674 (inactive) | -0.23 | -1.21 | -0.52 | -0.517 | -0.163 | 0.084 | -0.968 | -0.347 (inactive) | -0.763 | -0.228 | -0.167 (inactive) |
